This note sets out measurements from PubChem BioAssay (NCATS).

Results filed as inconclusive are left out. A number with no mark means an inactive call. Active and inactive are the calls of the source. The call rests on the fitted dose curve; in most records, active means well fitted cell-killing curve with a large enough effect; inconclusive means small, poorly fitted or top-dose-only effect, or effect the other way; inactive means no such curve, though single readings can be large or run the other way.

Experiment [1] is described as follows: Viability qHTS for spleen associated tyrosine kinase inhibitor (SYKi) naive MV4-11 cells (AID 1963823). Further: nearly all actives have a fitted effect of over 40% in size. The gist of the method:
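SYKi-naive MV4-11 AML cells, 500 per well, were exposed to library compounds for 72 hr at 37 C, 5% CO2. Viability was then read by CellTiter-Glo luminescence after 10 min at room temperature.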

Experiment [2] can be described thus: Viability qHTS for spleen associated tyrosine kinase inhibitor (SYKi) drug resistant MV4-11 cells (AID 1963824). Further: nearly all actives have a fitted effect of over 35% in size. The gist of the method:
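SYK-inhibitor-resistant MV4-11 AML cells were seeded at 500 per well onto compound and cultured 72 hours (37 °C, 5% CO2). CellTiter-Glo was then added, and after 10 min at room temperature, luminescence gave viability.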
Background: qHTS replaces the single test concentration by a dilution series.
Potency means the concentration at half of the fitted maximal effect.

For `Nc1ccc(S(=O)(=O)Nc2nccs2)cc1`, the Potency entry in experiment [1] and in experiment [2] was “inactive” in each case.
As to `C[C@@H]1O[C@@H](O[C@H]2[C@H](O)[C@@H](C(=O)O)O[C@@H](O[C@H]3CC[C@@]4(C)C(CC[C@]5(C)C4CC=C4C6CC(C)(C)CC[C@]6(C(=O)O)CC[C@]45C)C3(C)C)[C@@H]2O[C@@H]2O[C@H](CO)[C@@H](O)[C@H](O)[C@H]2O)[C@H](O)[C@H](O)[C@H]1O` (stereo not given in full), in experiment [1], the viability (% of control) was 72.6% [at 9.25 µM]. Further, the viability, % of control in experiment [2] is 81.7% [at 9.25 µM].
As for `C=CC(C)(CC/C=C(\C)C(=O)OC)OC1OC(COC(=O)CC(C)(O)CC(=O)O)C(OC2OC(CO)C(O)C(O)C2O)C(O)C1O` (stereo not given), the Potency entry in experiment [1] and in experiment [2] was “inactive” in each case.
For the molecule `CN(Cc1cccs1)c1ncnc2ccc(-c3ccc4c(c3)OCO4)cc12`, the Potency in experiment [1] and in experiment [2] was 11.6 µM (active) in each case.
For `C=C1CC2OC(=O)C(=C)C2C(O)/C=C(\C)CCC1O` (stereo not given), the values for the Potency in experiment [1] and in experiment [2] were 18.4 µM (active) and 13 µM (active), respectively.
Consider `CC1(C)C[C@H](O)C[C@@]2(C)[C@H]1[C@H](O)C=C1COC(=O)[C@@]12O`, for which the Potency entry in experiment [1] and in experiment [2] was “inactive” throughout.
For the molecule `CC1CCC2(OC1)OC1CC3C4CC=C5CC(O)CC(O[C@@H]6OC[C@@H](O)[C@H](O)[C@H]6O)C5(C)C4CCC3(C)C1(O)C2C` (stereo not given in full), the Potency result in experiment [1] and in experiment [2] was “inactive” each time.
For `C=C1CCC2C(C)(C)C(O)CCC2(C)C1CCC(C)CCO` (stereo not given), the results for the Potency in experiment [1] and in experiment [2] were 9.04 µM (active) and 12.8 µM (active), respectively.
The corresponding values for `NC(=O)c1cccc2[nH]c(-c3ccc(C4CCCN4)cc3F)nc12` (stereo not given) are 13 µM (active) and 16.4 µM (active).
Consider `O=C1CC[C@@H](C(=O)N2CSC[C@H]2C(=O)O)N1`, for which the Potency entry in experiment [1] and in experiment [2] was “inactive” in each case.
